Data published in the supplement of paper PMC10121225.

System: hN + hpA co-culture (H1 iNGN2 human neurons + human primary astrocytes)
Experiment: presynaptic density (SYNAPSIN1 puncta per MAP2 neurite area), Z-score vs DMSO controls; higher = more presynaptic puncta (synapse-promoting)
Conditions: 3 µM; 72 h
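Further: immunostained co-cultures imaged by high-content microscopy, Z-score per plate against mean and SD of 0.1% DMSO wells, compounds added on differentiation day 18, analysed day 21.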

Row | SMILES | presynaptic density (Z-score)
1 | O=C(Nc1ccccc1)c1cc([N+](=O)[O-])ccc1Cl | -0.00538
2 | CN1C(=O)C(Cc2c[nH]c3ccccc23)NC1=S (configuration not stated) [5-(1H-Indol-3-ylmethyl)-3-methyl-2-thioxo-4-imidazolidinone] | -0.458
3 | CC(C)(C)c1cc(C(C)(C)C)c(NC(=O)c2c[nH]c3ccccc3c2=O)cc1O [Ivacaftor (VX-770)] | 0.324
4 | Cc1cc2c(cc1CC(=O)c1sccc1S(=O)(=O)Nc1onc(C)c1Cl)OCO2 [Sitaxentan sodium] | -0.569
5 | COc1cc(N2CCC(N)CC2)ccc1Nc1ncc(Cl)c(-c2c[nH]c3ccccc23)n1 | -0.26
6 | Cc1ccc([C@@H]2O[C@H](CO)[C@@H](O)[C@H](O)[C@H]2O)cc1Cc1ccc(-c2ccc(F)cc2)s1 [Canagliflozin] | -0.473
7 | CN(C)C(=O)[C@H](O)[C@H](Cc1ccccc1)NC(=O)c1cc2cc(Cl)ccc2[nH]1 | -0.264
8 | O=C(c1ccc(F)cc1)N1CCCC(c2nc(-c3ccc(F)cc3)no2)C1 (configuration not stated) | -0.851
9 | CC(NC(=O)Cc1cc(F)cc(F)c1)C(=O)NC1C(=O)N(C)c2ccccc2-c2ccccc21 (configuration not stated) | -0.744
10 | O=C(/C=C/c1cccc(S(=O)(=O)Nc2ccccc2)c1)NO [Belinostat(PXD101)] | 2.26
11 | C[C@@H](O[C@H]1OCCN(Cc2n[nH]c(=O)[nH]2)[C@H]1c1ccc(F)cc1)c1cc(C(F)(F)F)cc(C(F)(F)F)c1 [Aprepitant] | 0.895
12 | COc1cc(Nc2c(C#N)cnc3cc(OCCCN4CCN(C)CC4)c(OC)cc23)c(Cl)cc1Cl [Bosutinib (SKI 606)] | -1.36
